Reference: PubChem BioAssay (NCI)
The panel holds about 83,000 compounds, 20% with a hit somewhere; the sample as a whole holds those more often.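 Negative percent growth values reflect cell death: -40 means 40% of the cells present at the start died, and -100 means all died.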 The source made the active and inactive calls. The calls were made as follows: active = growth percent below 10; inactive = the rest.

The compounds below were run on HL-60(TB) leukemia (assay: NCI-60 one-dose screen, 48 h (100 = growth as untreated, 0 = no growth, -100 = all killed)). Conditions: 10 µM unless noted.

SMILES	growth
O=Cc1cncc(-c2ccc3ncnc(N4CCc5cc(F)c(Cl)cc54)c3c2)c1	44.3% (inactive)
Nc1nc(-c2ccccc2)cs1	18.9% (inactive)
O=C(N/N=C/c1ccc(-c2cccc([N+](=O)[O-])c2)s1)c1[nH]c2ccc(Br)cc2c1-c1ccccc1	81.4% (inactive)
CC(=O)Nc1ccc(-n2cnc3cc(-c4ccc(O)cc4)ccc32)cc1C(F)(F)F	4.45% (active)
Cc1ccc2nc(-c3ccc(-c4nnc(SCC(=O)Nc5ccc(Cl)cc5)o4)cc3)[nH]c2c1	53.8% (inactive)
CC(=O)c1ccc(Nc2nc(SC(C)C)nc(-c3ccccc3)c2C#N)cc1	93.6% (inactive)
CCOC(=O)C1=C(N)N(c2ccc(C)cc2)C2=C(C(=O)CC(C)(C)C2)C1c1ccccc1Br (stereo not given)	-11.2% (active)
O=C1/C(=C/c2cnc(-c3ccccc3)s2)SC(=S)N1Cc1ccc2c(c1)OCO2	69% (inactive)
CCCCCCCCOc1cccc(S(=O)(=O)Nc2ccc(C)cc2C(=O)O)c1	101% (inactive)
N#Cc1ccc(C(=O)Nn2c(N)cc3ccccc3c2=O)cc1	98.5% (inactive)
Cc1nn(-c2ccccc2)c2nc(C)n(CC(=O)N/N=C/c3cccc([N+](=O)[O-])c3)c(=O)c12	99% (inactive)
COc1cc(-c2ccc(/C=N/NC(=O)c3[nH]c4ccc(Br)cc4c3-c3ccccc3)o2)cc(OC)c1OC	99.3% (inactive)
CCOc1ccccc1[C@H]1C(C(=O)c2ccc(Cl)cc2)C2(N[C@@H]1c1ccccc1)C(=O)Nc1ccccc12 (stereo not given in full)	-35.5% (active)
CCCN(CCC)S(=O)(=O)c1ccc(C(=O)O)cc1.CCCN(CCC)S(=O)(=O)c1ccc(C(=O)O)cc1.[Cl][Pt+2][Cl].[NH2-].[NH2-]	-2.97% (active)
C=C(c1ccc(OC)c(N)c1)c1cc(C)nc2ccccc12	-22.8% (active)
CCCS(=O)(=O)N1CCCC(C(=O)Nc2nc3ccc(NC(=O)c4ccc(F)c(OC)c4F)cc3s2)C1 (stereo not given)	27.3% (inactive)
CN(C)c1ccnc(CNCCSC2(c3ccccc3)c3ccccc3C=Cc3ccccc32)c1	-42.8% (active)
COc1ccc(-c2cc(C(=O)N=Nc3c(O)[nH]c4ccc(Cl)cc34)c3ccccc3n2)cc1	96% (inactive)

SMILES	growth
CC1=C(C(=O)OC(C)C)C(c2cccc(O)c2)NC(=S)N1 (stereo not given)	99.2% (inactive)
N/C(=N\N=C\c1ccc([N+](=O)[O-])cc1)c1c(N)nc(=S)[nH]c1-c1ccc(Cl)cc1Cl	103% (inactive)
COc1sc(/C=N/NC(=O)c2[nH]c3ccc(Br)cc3c2-c2ccccc2)cc1Cl	-42.8% (active)
COC(=O)c1c(C(=O)OC)c2c3ccccc3c3ccccc3n2c1C(=O)C(C)(C)C	72.5% (inactive)
c1ccc(-c2csc(Nc3cccc(Nc4nc(-c5ccccc5)cs4)c3)n2)cc1	65.9% (inactive)
COc1ccc(NC(=O)Cn2c(O)c(N=Nc3ccc(S(N)(=O)=O)cc3)c3ccccc32)cc1	96.9% (inactive)
OC(c1ccccc1)(c1ccccc1)C1CCN(c2ccc3nnc(Cl)n3n2)CC1	-33.6% (active)
COC(=O)c1cc(C(=O)CBr)n2c1ccc1c3ccccc3ccc12	49.3% (inactive)
C=C1CCC2C3(C)COC(c4cc(F)cc(F)c4)OC3CCC2(C)C1CC(O)C1=CCOC1=O (stereo not given)	61.2% (inactive)
CCn1c(SCC(=O)Nc2ccc(-c3nc4ccccc4[nH]3)cc2)nc2ccccc2c1=O	0.454% (active)
CCOC(=O)c1ccc(Nc2nc(NN)nc(-c3ccc(F)cc3)c2C#N)cc1	88% (inactive)
COc1c(F)ccc(C(=O)Nc2ccc3nc(NC(=O)C4CCCN(S(=O)(=O)c5ccc(Br)c(F)c5)C4)sc3c2)c1F (stereo not given)	88.8% (inactive)
COc1cccc(-c2nc(Nc3ccc(S(N)(=O)=O)cc3)c3ccccc3n2)c1	35% (inactive)
C#C[C@]1(O)CC[C@H]2[C@@H]3CC=C4c5sc(Nc6ccc(C(F)(F)F)cn6)nc5CC[C@]4(C)[C@H]3CC[C@@]21C	1.27% (active)
CCCn1c(O)c(N=Nc2nc(-c3cc4ccccc4oc3=O)cs2)c2cc(Br)ccc21	99.3% (inactive)
CN(C)c1nc(NCCNS(=O)(=O)c2ccc(C(=O)/C=C/c3ccc(Cl)cc3)cc2)nc(N2CCOCC2)n1	16.8% (inactive)
O=C(CSc1nnc(-c2ccc3nc(-c4ccc(Cl)cc4)[nH]c3c2)o1)Nc1ccc(Br)cc1	-22.3% (active)
